# Results: paper PMC7862700, “An all-to-all approach to the identification of sequence-specific readers for epigenetic DNA modifications on cytosine”
# Tests used:
# Test in all cases: DAPPL (digital affinity profiling via proximity ligation, sequencing); 10 mM Tris-HCl pH 7.5, 50 mM NaCl, 1 mM DTT, 4% glycerol, room temperature, 30 min; GST-TFs on glutathione beads, 16-mer random dsDNA library, 0.1% formaldehyde crosslink after washing; high values mean tight binding
# Conditions in all cases: protein: recombinant; tags: N-terminal GST; dsDNA, one strand shown
# FLI1 = molecular target: T1, FLI1 (Homo sapiens, UniProt Q01543 1-452)
# T1 sequence: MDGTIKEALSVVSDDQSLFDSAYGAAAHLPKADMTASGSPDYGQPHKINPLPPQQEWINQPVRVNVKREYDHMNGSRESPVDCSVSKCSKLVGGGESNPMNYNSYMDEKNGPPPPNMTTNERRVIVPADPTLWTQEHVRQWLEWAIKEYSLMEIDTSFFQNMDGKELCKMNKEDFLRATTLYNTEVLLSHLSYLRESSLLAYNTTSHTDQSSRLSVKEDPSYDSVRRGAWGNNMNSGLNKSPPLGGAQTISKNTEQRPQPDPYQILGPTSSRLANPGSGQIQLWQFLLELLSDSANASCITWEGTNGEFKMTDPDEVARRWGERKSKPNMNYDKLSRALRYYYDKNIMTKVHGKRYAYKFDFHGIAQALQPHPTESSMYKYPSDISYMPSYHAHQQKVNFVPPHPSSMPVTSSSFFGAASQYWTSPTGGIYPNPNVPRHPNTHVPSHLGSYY
# Summary of the method: (§1)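 After expression in yeast as GST fusions, human transcription factors were bound to glutathione beads, DNA-barcoded and mixed with a tag-only sample. The pools were incubated with 200 nmole of a 16-mer random double-stranded DNA library in Tris/NaCl/DTT/glycerol buffer (30 min, room temperature), washed and crosslinked with 0.1% formaldehyde. Proximity ligation with BsaI/T4 ligase ran for 1 h at 37 °C, before PCR amplification and sequencing on an Illumina NextSeq500. Binding signal is a hexamer's read frequency for a factor divided by its frequency for the tag-only sample.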
# ELK1 = molecular target: T2, ELK1 (Homo sapiens, UniProt P19419 1-428)
# T2 sequence: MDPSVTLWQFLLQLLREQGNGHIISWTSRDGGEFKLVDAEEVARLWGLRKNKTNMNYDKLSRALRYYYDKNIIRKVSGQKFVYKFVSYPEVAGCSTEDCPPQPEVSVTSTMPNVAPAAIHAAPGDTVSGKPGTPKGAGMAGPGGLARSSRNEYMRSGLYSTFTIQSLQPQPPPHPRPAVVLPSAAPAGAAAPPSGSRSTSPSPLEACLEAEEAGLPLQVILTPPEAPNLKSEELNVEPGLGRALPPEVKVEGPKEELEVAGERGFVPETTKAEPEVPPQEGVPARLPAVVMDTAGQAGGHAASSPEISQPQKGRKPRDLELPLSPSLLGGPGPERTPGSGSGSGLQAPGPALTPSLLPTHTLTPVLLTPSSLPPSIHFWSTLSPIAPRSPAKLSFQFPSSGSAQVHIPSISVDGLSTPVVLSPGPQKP
# Summary of the method: as §1
# GABPA = molecular target: T3, GABPA (Homo sapiens, UniProt Q06546 1-454)
# T3 sequence: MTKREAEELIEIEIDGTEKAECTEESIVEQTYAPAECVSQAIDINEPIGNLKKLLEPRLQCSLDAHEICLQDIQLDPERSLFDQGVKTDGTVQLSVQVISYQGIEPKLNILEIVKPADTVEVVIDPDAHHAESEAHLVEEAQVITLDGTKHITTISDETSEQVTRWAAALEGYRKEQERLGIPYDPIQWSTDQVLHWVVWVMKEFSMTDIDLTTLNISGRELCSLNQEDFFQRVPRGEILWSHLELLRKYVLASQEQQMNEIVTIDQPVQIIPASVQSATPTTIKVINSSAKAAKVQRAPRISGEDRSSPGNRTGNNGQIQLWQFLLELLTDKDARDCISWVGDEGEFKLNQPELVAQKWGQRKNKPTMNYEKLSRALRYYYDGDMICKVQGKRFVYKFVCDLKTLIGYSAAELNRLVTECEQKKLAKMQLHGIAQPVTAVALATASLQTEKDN
# Summary of the method: as §1
# ERG = molecular target: T4, ERG (Homo sapiens, UniProt P11308 1-479)
# T4 sequence: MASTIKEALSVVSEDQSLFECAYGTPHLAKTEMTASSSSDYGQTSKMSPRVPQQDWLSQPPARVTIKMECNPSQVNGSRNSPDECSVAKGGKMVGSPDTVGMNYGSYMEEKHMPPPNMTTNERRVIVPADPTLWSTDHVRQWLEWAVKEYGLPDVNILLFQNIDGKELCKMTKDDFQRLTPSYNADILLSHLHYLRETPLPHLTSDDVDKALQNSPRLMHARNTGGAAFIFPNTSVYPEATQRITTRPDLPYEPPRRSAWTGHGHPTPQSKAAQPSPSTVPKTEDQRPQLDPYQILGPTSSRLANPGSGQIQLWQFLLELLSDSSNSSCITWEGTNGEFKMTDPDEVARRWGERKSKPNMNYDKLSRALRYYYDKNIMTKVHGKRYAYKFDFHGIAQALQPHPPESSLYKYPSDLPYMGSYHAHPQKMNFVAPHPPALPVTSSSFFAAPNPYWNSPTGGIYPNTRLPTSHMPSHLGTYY
# Summary of the method: as §1
# ELF1 = ELF1 (Homo sapiens, UniProt P32519 1-619)
# Summary of the method: as §1
# EHF = molecular target: T5, EHF (Homo sapiens, UniProt Q9NZC4 1-300)
# T5 sequence: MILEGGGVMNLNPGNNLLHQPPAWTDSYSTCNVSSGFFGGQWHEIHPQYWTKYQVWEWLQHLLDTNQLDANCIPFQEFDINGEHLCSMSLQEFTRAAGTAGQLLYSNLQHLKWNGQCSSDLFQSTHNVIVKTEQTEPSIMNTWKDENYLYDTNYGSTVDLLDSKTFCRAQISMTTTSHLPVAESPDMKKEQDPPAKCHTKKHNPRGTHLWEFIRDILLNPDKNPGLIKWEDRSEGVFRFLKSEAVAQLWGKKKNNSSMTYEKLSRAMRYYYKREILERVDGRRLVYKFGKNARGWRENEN
# Summary of the method: as §1
# SPIB = SPIB (Homo sapiens, UniProt Q01892 1-262)
# Summary of the method: as §1
# ELK3 = molecular target: T6, ELK3 (Homo sapiens, UniProt P41970 1-407)
# T6 sequence: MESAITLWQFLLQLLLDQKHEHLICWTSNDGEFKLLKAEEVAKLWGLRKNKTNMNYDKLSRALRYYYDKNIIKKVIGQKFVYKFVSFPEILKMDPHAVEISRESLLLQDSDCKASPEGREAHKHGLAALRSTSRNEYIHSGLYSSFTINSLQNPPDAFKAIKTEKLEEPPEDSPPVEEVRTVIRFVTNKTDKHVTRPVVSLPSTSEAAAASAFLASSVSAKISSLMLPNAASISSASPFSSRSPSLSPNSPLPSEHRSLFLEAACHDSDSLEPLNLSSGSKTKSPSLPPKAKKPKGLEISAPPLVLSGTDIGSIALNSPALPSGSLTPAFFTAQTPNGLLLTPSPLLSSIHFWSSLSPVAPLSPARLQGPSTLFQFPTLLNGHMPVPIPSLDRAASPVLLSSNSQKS
# Summary of the method: as §1
# FEV = molecular target: T7, FEV (Homo sapiens, UniProt Q99581 1-238)
# T7 sequence: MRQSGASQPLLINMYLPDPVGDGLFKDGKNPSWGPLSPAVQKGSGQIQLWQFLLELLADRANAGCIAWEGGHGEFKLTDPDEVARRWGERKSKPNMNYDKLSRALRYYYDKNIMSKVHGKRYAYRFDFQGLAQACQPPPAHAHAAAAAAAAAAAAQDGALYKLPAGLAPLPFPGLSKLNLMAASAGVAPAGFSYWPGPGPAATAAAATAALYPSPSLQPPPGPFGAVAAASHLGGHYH
# Summary of the method: as §1
# ETV5 = ETV5 (Homo sapiens, UniProt P41161 1-510)
# Summary of the method: as §1
# SPIC = molecular target: T8, SPIC (Homo sapiens, UniProt Q8N5J4 1-248)
# T8 sequence: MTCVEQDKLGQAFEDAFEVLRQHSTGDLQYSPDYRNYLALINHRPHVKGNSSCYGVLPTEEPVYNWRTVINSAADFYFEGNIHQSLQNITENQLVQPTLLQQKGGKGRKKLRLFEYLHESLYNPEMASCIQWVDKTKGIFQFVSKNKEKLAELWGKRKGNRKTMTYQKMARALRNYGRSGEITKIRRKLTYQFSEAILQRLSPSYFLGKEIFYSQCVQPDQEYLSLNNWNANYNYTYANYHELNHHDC
# Summary of the method: as §1
# ELF4 = ELF4 (Homo sapiens, UniProt Q99607 1-663)
# Summary of the method: as §1
# ETV1 = ETV1 (Homo sapiens, UniProt P50549 1-477)
# Summary of the method: as §1
# ERF = molecular target: T9, ERF (Homo sapiens, UniProt P50548 1-548)
# T9 sequence: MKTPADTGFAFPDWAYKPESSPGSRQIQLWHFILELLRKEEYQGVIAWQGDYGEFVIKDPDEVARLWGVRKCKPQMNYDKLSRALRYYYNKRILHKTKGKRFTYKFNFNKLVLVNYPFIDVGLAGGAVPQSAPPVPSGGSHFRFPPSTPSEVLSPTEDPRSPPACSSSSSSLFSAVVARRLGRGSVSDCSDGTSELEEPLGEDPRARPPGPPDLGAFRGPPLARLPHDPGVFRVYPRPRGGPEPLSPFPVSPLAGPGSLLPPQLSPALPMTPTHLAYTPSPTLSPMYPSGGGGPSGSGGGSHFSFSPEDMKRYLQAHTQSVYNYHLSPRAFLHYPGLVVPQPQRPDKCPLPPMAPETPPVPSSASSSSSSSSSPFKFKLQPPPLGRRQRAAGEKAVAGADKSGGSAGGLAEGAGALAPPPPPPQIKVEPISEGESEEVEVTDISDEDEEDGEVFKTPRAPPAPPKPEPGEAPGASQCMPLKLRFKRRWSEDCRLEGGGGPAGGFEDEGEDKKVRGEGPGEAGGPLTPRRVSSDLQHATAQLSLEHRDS
# Summary of the method: as §1
# ETV3L = molecular target: T10, ETV3L (Homo sapiens, UniProt Q6ZN32 1-361)
# T10 sequence: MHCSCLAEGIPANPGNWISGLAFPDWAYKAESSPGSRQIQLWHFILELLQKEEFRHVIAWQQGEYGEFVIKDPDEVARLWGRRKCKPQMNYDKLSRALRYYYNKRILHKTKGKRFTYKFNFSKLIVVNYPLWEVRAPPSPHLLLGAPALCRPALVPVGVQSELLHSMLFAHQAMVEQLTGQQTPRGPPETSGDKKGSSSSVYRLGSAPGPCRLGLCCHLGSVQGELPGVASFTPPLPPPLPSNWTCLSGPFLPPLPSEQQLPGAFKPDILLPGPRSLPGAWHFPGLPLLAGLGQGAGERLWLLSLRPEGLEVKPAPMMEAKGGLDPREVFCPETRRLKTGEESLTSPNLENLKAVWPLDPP
# Summary of the method: as §1
# ETS2 = molecular target: T11, ETS2 (Homo sapiens, UniProt P15036 1-469)
# T11 sequence: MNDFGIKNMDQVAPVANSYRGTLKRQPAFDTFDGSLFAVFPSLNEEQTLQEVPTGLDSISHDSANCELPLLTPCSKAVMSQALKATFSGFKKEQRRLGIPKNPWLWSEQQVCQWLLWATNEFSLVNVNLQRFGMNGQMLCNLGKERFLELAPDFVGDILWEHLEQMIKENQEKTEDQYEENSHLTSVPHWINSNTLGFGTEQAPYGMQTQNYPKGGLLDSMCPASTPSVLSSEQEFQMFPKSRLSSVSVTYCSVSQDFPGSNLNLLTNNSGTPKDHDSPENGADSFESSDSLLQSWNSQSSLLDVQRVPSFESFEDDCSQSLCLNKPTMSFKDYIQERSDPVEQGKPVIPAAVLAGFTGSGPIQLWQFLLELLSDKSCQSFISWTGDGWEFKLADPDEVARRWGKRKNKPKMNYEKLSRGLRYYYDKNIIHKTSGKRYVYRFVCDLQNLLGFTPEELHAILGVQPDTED
# Summary of the method: as §1
# SPDEF = molecular target: T12, SPDEF (Homo sapiens, UniProt O95238 1-335)
# T12 sequence: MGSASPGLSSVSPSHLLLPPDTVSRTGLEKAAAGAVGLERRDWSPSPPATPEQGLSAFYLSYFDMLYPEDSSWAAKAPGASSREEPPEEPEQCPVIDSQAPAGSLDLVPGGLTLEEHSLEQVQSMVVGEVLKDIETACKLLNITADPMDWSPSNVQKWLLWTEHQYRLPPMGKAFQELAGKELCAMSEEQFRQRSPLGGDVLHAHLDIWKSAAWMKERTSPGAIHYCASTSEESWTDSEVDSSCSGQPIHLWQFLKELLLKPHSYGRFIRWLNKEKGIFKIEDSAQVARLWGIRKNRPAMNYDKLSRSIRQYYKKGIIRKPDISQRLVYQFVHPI
# Summary of the method: as §1
# ETV3 = molecular target: T13, ETV3 (Homo sapiens, UniProt P41162-2 1-143)
# T13 sequence: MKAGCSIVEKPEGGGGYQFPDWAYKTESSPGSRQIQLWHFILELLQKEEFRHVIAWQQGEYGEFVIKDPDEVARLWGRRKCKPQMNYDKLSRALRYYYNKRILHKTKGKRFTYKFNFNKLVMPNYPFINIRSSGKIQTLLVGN
# Summary of the method: as §1
# ELF1, sequence (P32519 whole entry): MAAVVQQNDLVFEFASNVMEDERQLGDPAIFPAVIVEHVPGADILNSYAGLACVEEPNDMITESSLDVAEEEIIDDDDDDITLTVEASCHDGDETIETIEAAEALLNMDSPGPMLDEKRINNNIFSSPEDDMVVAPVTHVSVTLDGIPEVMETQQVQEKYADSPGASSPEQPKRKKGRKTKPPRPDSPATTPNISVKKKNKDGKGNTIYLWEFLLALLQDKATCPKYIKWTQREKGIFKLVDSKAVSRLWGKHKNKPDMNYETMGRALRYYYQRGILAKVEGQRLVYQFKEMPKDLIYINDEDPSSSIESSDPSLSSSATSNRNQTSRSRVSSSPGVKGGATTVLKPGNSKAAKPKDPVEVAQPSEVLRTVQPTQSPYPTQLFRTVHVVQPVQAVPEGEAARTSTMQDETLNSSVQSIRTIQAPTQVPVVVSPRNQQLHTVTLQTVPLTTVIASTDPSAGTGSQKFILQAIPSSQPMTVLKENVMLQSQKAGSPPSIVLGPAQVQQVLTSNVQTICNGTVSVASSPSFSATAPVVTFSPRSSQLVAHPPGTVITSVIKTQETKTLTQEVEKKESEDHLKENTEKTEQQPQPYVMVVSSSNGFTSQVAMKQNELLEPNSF
# SPIB, sequence (Q01892 whole entry): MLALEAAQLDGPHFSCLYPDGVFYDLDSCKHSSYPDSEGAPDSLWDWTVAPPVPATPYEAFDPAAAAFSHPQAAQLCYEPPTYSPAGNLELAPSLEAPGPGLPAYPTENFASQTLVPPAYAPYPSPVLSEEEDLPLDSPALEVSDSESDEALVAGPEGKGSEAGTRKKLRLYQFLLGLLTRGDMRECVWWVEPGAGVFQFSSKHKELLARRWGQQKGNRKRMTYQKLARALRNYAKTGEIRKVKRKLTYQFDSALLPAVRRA
# ETV1, sequence (P50549 whole entry): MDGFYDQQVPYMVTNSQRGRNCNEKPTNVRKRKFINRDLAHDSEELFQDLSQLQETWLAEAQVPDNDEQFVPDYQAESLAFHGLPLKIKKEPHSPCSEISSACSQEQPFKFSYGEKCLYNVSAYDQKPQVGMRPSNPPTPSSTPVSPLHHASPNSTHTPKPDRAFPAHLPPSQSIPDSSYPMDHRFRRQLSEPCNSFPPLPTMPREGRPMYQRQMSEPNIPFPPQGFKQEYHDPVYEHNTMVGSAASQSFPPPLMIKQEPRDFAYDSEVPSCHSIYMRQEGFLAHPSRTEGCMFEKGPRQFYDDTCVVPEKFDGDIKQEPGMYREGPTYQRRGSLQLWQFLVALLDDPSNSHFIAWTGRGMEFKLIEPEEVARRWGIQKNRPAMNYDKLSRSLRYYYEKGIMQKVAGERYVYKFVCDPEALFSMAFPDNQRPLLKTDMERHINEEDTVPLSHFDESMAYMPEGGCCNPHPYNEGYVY
# ETV5, sequence (P41161 whole entry): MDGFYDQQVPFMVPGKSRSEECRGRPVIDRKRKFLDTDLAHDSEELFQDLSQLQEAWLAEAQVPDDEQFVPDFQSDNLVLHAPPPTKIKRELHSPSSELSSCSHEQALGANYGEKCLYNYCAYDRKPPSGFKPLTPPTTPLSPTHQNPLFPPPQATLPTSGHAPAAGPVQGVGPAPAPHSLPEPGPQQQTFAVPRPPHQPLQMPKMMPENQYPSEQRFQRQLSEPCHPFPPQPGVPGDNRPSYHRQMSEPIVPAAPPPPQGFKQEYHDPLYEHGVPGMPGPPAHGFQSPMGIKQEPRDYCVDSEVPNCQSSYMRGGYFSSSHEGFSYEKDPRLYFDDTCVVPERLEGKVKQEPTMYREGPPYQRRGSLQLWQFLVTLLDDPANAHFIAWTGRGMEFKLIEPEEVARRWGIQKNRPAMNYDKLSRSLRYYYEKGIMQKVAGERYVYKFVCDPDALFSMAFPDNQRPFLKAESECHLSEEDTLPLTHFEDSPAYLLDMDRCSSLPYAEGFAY
# ELF4, sequence (Q99607 whole entry): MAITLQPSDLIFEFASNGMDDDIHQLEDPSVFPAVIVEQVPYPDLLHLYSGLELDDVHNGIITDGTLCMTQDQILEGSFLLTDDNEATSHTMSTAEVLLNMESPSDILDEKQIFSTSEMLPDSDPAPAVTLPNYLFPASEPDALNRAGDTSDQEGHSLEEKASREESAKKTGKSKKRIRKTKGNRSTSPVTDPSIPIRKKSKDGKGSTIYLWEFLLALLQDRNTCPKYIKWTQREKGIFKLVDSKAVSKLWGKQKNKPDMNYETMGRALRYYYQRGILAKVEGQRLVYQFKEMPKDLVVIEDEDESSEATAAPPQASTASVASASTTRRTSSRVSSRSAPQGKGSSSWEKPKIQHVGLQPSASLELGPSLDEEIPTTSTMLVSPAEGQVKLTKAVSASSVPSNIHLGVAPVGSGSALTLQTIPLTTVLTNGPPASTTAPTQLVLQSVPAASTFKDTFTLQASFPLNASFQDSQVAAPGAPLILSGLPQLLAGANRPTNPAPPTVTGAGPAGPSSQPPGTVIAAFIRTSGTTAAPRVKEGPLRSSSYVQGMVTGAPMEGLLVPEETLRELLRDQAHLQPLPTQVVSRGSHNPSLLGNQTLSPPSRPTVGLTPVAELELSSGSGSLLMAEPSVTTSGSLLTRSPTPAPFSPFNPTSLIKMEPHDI
sequence,measurement,setting,value
CGGCCT,binding signal,FLI1,"1.22 fold enrichment (6-mer frequency, TF over GST control)"
same,binding signal,ELK1,"1.15 fold enrichment (6-mer frequency, TF over GST control)"
same,binding signal,GABPA,"1.16 fold enrichment (6-mer frequency, TF over GST control)"
same,binding signal,ERG,"1.17 fold enrichment (6-mer frequency, TF over GST control)"
same,binding signal,ELF1,"1.1 fold enrichment (6-mer frequency, TF over GST control)"
same,binding signal,EHF,"1.08 fold enrichment (6-mer frequency, TF over GST control)"
same,binding signal,SPIB,"1.02 fold enrichment (6-mer frequency, TF over GST control)"
same,binding signal,ELK3,"1.13 fold enrichment (6-mer frequency, TF over GST control)"
same,binding signal,FEV,"1.17 fold enrichment (6-mer frequency, TF over GST control)"
same,binding signal,ETV5,"1.14 fold enrichment (6-mer frequency, TF over GST control)"
same,binding signal,SPIC,"1.14 fold enrichment (6-mer frequency, TF over GST control)"
same,binding signal,ELF4,"1.12 fold enrichment (6-mer frequency, TF over GST control)"
same,binding signal,ETV1,"1.05 fold enrichment (6-mer frequency, TF over GST control)"
same,binding signal,ERF,"1.06 fold enrichment (6-mer frequency, TF over GST control)"
same,binding signal,ETV3L,"1.07 fold enrichment (6-mer frequency, TF over GST control)"
same,binding signal,ETS2,"1.06 fold enrichment (6-mer frequency, TF over GST control)"
same,binding signal,SPDEF,"1.12 fold enrichment (6-mer frequency, TF over GST control)"
same,binding signal,ETV3,"1.18 fold enrichment (6-mer frequency, TF over GST control)"
